A selection: hits, their analogues and other compounds. The true share with any hit is near 0.82%.
VHR inh abs: VHR1 phosphatase inhibitors, primary screen, biochemical, absorbance, uHTS. recombinant VHR phosphatase, pNPP absorbance. inhibition, % at 13.3 µM. 0.52% of 290,000 active. AID 1654, 2009; in the data active = inhibition above about 50%
TcdB inh: TcdB glycohydrolase inhibitors, primary screen, biochemical, single point, plate reader; Toxin B (Clostridioides difficile), P18177; TcdB glycohydrolase enzymatic assay; inhibition, % at 9.99 µM; 0.24% of 350,000 active; in the data active = inhibition above about 10%
PrPC TRFRET: inhibitors of human cell surface prion protein PrPC, primary screen, cell-based, TR-FRET. inhibition, % at 13.8 µM. 0.43% of 370,000 active. Major prion protein (Homo sapiens), P04156. AID 720596, 2013. TR-FRET read-out; in the data active = inhibition above about 24%; note: 0% = median of the test wells and 100% = reference compound wells
An asterisk follows results filed as active; x = no result given.

SMILES | VHR inh abs | TcdB inh | PrPC TRFRET
CC1CCCCC1NC1=NCCCS1 (configuration not stated) | 53.6* | x | x
COc1ccc(C2(c3ccc(OC)cc3)NC(=O)N(CC(=O)Nc3cc(C)ccc3OC)C2=O)cc1 | 56.9* | 0.9 | -0.9
COc1ccc(NC(=O)Nc2ccc3c(c2)C(=O)N([C@H](C)CO)C[C@H](C)[C@H](CN(C)C(=O)Nc2ccc(F)cc2)OCCCC[C@H](C)O3)cc1 | x | 0.7 | x
C[C@H]1CCCCO[C@@H](CN(C)Cc2ccncc2)[C@@H](C)CN([C@@H](C)CO)C(=O)c2cc(NS(=O)(=O)c3ccccc3)ccc2O1 | x | -2.8 | x
O=C(CN1CCOCC1)N1CCCCN2[C@@H](CO)[C@@H](c3ccc(C#Cc4ccccc4)cc3)[C@@H]2C1 | x | 1.2 | x
O=C(NCc1ccccc1)[C@@H]1[C@@H](CO)[C@@H]2Cn3c(cccc3=O)[C@H]1N2Cc1cccnc1 | x | -0.8 | x
COc1cccc(N2C(=O)NC(=O)/C(=C/c3ccc4c5c(cccc35)CC4)C2=O)c1 | 50.8* | 3.7 | -3.5
Nc1nc(CCOc2ccc(F)cc2)cs1 | 20.1 | 11.1* | -4.5
COc1ccc(OCC(O)COc2ccc(C(=O)O)cc2)cc1 (configuration not stated) | 50.8* | x | 0.9
CNC[C@@H]1Oc2c(NS(=O)(=O)c3c(C)noc3C)cccc2C(=O)N([C@H](C)CO)C[C@@H]1C | x | -5.6 | x
Cc1nn2c(N3CCN(C4CCCC4)CC3)cc(C(C)(C)C)nc2c1-c1ccccc1 | 51.4* | x | 0.3
Cc1ccc(/C=N/n2c(C)cc(C)c(C#N)c2=O)cc1 | 4.3 | x | -3.4
O=C(C[C@H]1CC[C@@H]2[C@H](COC[C@@H](O)CN2C(=O)c2cnccn2)O1)NCc1ccc(F)cc1 | x | -0.2 | x
COc1ccc(S(=O)(=O)Cc2ccc(C(=O)N3CCc4ccccc4C3)o2)cc1 | 16.6 | -0.4 | 8.2
O=C(C[C@@H]1CC[C@@H]2[C@H](COC[C@H](O)CN2CC2CCCC2)O1)NCc1ccc(Cl)cc1 | x | 0.1 | x
Clc1nssc1=Nc1ccc(Br)cc1 | 13.1 | -1.9 | -0.3
O=C(C[C@H]1C=C[C@@H](NC(=O)CC2CC2)[C@@H](CO)O1)NCc1ccccc1 | x | -2.2 | x
C[C@@H]1CN([C@@H](C)CO)C(=O)c2cc(NC(=O)CCCCCC(=O)Nc3ccccc3N)ccc2O[C@@H]1CN(C)CC1CCCCC1 | x | 0.2 | x
O=C(NCC1CCCO1)C(c1ccco1)N(Cc1ccc(F)cc1)C(=O)CN1C(=O)c2ccccc2S1(=O)=O (configuration not stated) | 58.5* | 0.9 | 0.2
COc1cc(C)c(Cl)cc1S(=O)(=O)NC1CC(C)(C)NC(C)(C)C1 | 38.3 | x | x
C/C(=C\CNc1ncnc2nc[nH]c12)CO | x | -5.4 | 3.6
O=C1NC2C(=CC(O)C(O)C2O)c2cc3c(cc21)OCO3 (configuration not stated) | x | -11.3 | 91.2*
CN(C)CCNC(=O)Cn1nc(C(F)F)cc1C1CC1 | -0.5 | x | 2.1
O=c1[nH]c(-c2ccc(O)cc2)nc2scc(-c3cccs3)c12 | 22.8 | 0.9 | 4.4
C[C@@H]1CN([C@@H](C)CO)C(=O)Cc2cc(NC(=O)Nc3ccc4c(c3)OCO4)ccc2O[C@H]1CN(C)Cc1ccc(Cl)c(Cl)c1 | x | -0.4 | x
SMILES | VHR inh abs | TcdB inh | PrPC TRFRET
NS(=O)(=O)c1ccc(NC(=O)CSc2nc3ccccc3c(=O)n2Cc2ccncc2)cc1 | x | 1.0 | 7.8
CN(C)c1cc(Nc2ccc(O)cc2)c([N+](=O)[O-])c2nonc12 | -26.8 | 1.9 | -9.8
CCN1CCN(C(=O)c2cc(-c3cccnc3)nc3ccc(Br)cc23)CC1 | 1.6 | 0.7 | 4.8
Cc1cccc(S(=O)(=O)N[C@H]2CC[C@H](CCn3cc(-c4ccccn4)nn3)O[C@@H]2CO)c1 | x | -1.1 | x
CCS(=O)(=O)Nc1ccc2c(c1)C(=O)N(C)[C@H]1CC[C@H](CC(=O)OC)O[C@H]1CO2 | x | -7.4 | x
C[C@H](CO)N1C[C@H](C)[C@@H](CN(C)C(=O)Nc2ccccc2)Oc2ccc(NS(=O)(=O)c3cn(C)cn3)cc2CC1=O | x | 0.0 | x
CS(=O)(=O)N1CC2(C1)[C@@H](c1ccccc1)[C@@H](CO)N2CC1CC1 | x | 0.4 | x
Cc1ccc(S(=O)(=O)Nc2ccc3c(c2)C(=O)N([C@H](C)CO)C[C@H](C)[C@H](CN(C)C(=O)c2ccccc2)OCCCC[C@H](C)O3)cc1 | x | 0.4 | x
CC(C)NC(=O)N(C)C[C@@H]1OCc2ccccc2-c2c(n(C)c3ccccc23)C(=O)N([C@H](C)CO)C[C@@H]1C | x | 0.5 | x
COCCN(Cc1ccco1)C(=O)C1CCCN(c2ncnc3c2nc2n3CCCCC2)C1 (configuration not stated) | 52.3* | 1.0 | 5.9
CN1C(=O)c2cc(NC(=O)C3CC3)ccc2OC[C@@H]2O[C@@H](CC(=O)NCc3ccccc3F)CC[C@@H]21 | x | -3.1 | x
C[C@@H]1CN([C@H](C)CO)C(=O)c2cc(NC(=O)CCN3CCOCC3)ccc2O[C@H]1CN(C)C(=O)NC1CCCCC1 | x | 0.2 | x
COCC(=O)N(C)C[C@@H]1Oc2ncc(-c3cccc(OC)c3)cc2C(=O)N([C@@H](C)CO)C[C@@H]1C | x | 0.1 | x
C[C@H]1CCCCO[C@@H](CN(C)Cc2ccc(C(=O)O)cc2)[C@@H](C)CN([C@@H](C)CO)C(=O)c2cc(NC(=O)c3ccncc3)ccc2O1 | x | 0.3 | x
Cc1ccc(C)c(NS(=O)(=O)c2cc(C(=O)NCc3ccccn3)ccc2Cl)c1 | 32.9 | x | 2.9
O=C(NC[C@@H]1[C@H](c2ccccc2)[C@H](CO)N1Cc1ccccn1)C1CC1 | x | 1.5 | x
CC1(C)CC(NS(=O)(=O)c2ccc(Cl)cc2)CC(C)(C)N1 | 53.9* | 0.2 | -1.5
COc1ccc(Cl)cc1N(CC(=O)NC1CC2CCC1C2)S(=O)(=O)c1ccccc1 (configuration not stated) | 2.5 | 7.7 | 1.6
Cc1ccc(C2(CCNCc3ccc(N(C)C)cc3)CCOC(C(C)C)C2)cc1 (configuration not stated) | 57.4* | 1.0 | 0.6
C[C@@H]1CCCCO[C@H](CN(C)C(=O)CCC(F)(F)F)[C@@H](C)CN([C@H](C)CO)C(=O)c2cc(NC(=O)Nc3ccc4c(c3)OCO4)ccc2O1 | x | -1.1 | x
COc1ccc(C2C(C#N)=C(N)SC(N)=C2C#N)cc1OC | 13.4 | x | 58.7*
COc1ccc(CN(C)C[C@H]2Oc3ccc(NC(=O)Nc4ccc5c(c4)OCO5)cc3C(=O)N([C@H](C)CO)C[C@H]2C)cc1 | x | 0.0 | x
Clc1ccc(N=c2ssnc2Cl)nc1 | 61.3* | 1.0 | 0.6
N=C(N)c1ccc(N=Nc2c(O)ccc3c2[nH]c2ccccc23)cc1 | x | 13.6* | -4.4
COCc1nnc(NC(=O)c2ccco2)s1 | -9.6 | x | -3.7
SMILES | VHR inh abs | TcdB inh | PrPC TRFRET
Cc1ccccc1-c1cnc2c(c1)C(=O)N([C@H](C)CO)C[C@H](C)[C@H](CN(C)Cc1ccncc1)O2 | x | 1.6 | x
Cc1cc(SCC(=O)N2CCCC2=O)nc2c(C)cccc12 | x | 3.2 | 13.7
Cc1ccc2ccc[n+](Cc3ccccc3)c2c1 | x | 10.9* | -17.2
O=C(C1CCN(c2ncnc3c2nc2n3CCCCC2)CC1)N1CCCCC1 | 52.5* | -8.6 | 8.9
CCC(CO)[n+]1c(C)cc(/C=C2\Sc3ccccc3N2Cc2ccccc2)cc1C (configuration not stated) | 13.3 | 22.3* | -3.4
COc1ccc(Br)cc1/C=N/n1c(C)nc2ccccc2c1=O | 58.2* | 1.0 | -7.7
Cc1nn(-c2cccc(Cl)c2)c(Cl)c1/C=N/NC(=O)c1cccs1 | 53.8* | 0.7 | 0.8

Bioassay records (PubChem BioAssay)
